Rows were chosen to be rich in hits. Some 2.4% of all compounds tested hit in one or more screens of this group.
Pol kappa inh-1: inhibitors of human DNA polymerase kappa | Q9UBT6 | Potency, µM (highest dose often 107 µM), without a hit: at the top dose activity, negative = inhibition, actives largely listed as inhibitors | purified Pol kappa, fluorescent DNA synthesis assay, 10 min | actives 0.53% (n = 400,000) | AID 588579; note: potency is the fitted concentration of half-maximal effect; % is set by controls: 0 for no effect and ±100 for the full control effect
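Pol kappa 10 nM + cpd, 15 min RT; start w/ substrate 50 nM final; fluorescence kinetic read, 0 and 10 min. Neg ctrl: buffer, no enzyme.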
Pol iota inh: blocks human DNA polymerase iota activity; Q9UNA4; Pol iota fluorescent replication assay, 10 min; Potency, µM (titrated, usually from 115 µM), inactives show top-dose activity, negative = inhibition, usual class: inhibitors; actives 1% (n = 390,000); AID 588590; note: potency is the fitted concentration of half-maximal effect
Target sequence (Q9UNA4 whole entry, looked up): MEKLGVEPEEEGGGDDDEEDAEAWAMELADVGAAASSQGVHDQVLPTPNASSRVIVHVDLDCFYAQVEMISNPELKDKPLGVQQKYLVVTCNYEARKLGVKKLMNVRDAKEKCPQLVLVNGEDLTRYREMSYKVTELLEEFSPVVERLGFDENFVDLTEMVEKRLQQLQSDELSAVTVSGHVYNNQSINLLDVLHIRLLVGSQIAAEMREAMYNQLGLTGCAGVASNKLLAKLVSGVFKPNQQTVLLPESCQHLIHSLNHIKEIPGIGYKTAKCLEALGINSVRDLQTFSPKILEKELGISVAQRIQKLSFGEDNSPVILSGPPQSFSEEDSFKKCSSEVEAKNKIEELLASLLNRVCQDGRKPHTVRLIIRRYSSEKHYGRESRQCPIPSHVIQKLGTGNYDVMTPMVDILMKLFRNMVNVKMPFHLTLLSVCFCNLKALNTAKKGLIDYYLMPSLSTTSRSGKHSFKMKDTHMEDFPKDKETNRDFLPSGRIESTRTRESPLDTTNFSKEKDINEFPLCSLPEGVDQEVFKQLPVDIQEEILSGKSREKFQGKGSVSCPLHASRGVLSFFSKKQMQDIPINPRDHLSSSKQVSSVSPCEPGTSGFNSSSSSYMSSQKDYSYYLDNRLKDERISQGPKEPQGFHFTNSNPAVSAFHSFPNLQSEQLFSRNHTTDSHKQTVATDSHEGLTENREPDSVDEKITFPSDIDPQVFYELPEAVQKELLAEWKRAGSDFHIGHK
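Fluorescent replication assay read twice, at 0 min and 10 min after adding 50 nM (final) substrate. Enzyme (10 nM) and compounds were first incubated 15 min at room temperature; enzyme-free buffer wells were negative controls.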
FEN1 inhibitor: inhibitors of human flap endonuclease 1; P39748; Recombinant FEN1 flap cleavage, fluorescence, 15 min; Potency, µM (series often up to 114 µM), for inactives: at the highest dose activity change, negative = inhibition, actives largely listed as inhibitors; actives 0.35% (n = 390,000); note: potency is the fitted concentration of half-maximal effect; % is set by controls: 0 for no effect and ±100 for the full control effect; nearly all actives have a fitted effect of over 65% in size
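Compounds are tested as a concentration series against 10 nM FEN1; after a 15 min room-temperature preincubation, 50 nM substrate starts cleavage, with plate reads at 0 and 15 min. Normalized responses are fitted by a Hill equation.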
Pol eta inh-1: DNA polymerase eta (human) inhibition | AID 588591 | Q9Y253 | actives 1.2% (n = 390,000) | recombinant Pol eta, fluorescent DNA replication assay | Potency, µM (highest dose often 114 µM), for inactives: top-dose activity change, negative = inhibition, actives largely listed as inhibitors; note: potency is the fitted concentration of half-maximal effect; % is set by controls: 0 for no effect and ±100 for the full control effect
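Fluorescent replication assay: 50 nM final substrate added after a 15 min room-temperature compound preincubation with 10 nM enzyme. Signal taken at 0 min and again at 10 min.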
POLB inh: blocks human DNA polymerase beta activity; Potency, µM (series often up to 114 µM), without a hit: at the highest dose activity change, negative = inhibition, hits mostly inhibitors; AID 485314; Pol beta primer extension/strand displacement, fluorescence kinetic; P06746; actives 1.3% (n = 340,000); note: potency is the fitted concentration of half-maximal effect; % is set by controls: 0 for no effect and ±100 for the full control effect
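Curves were derived by four-parameter Hill fits of normalized qHTS data. The kinetic fluorescent primer-extension read was taken at 0 and 10 min after 50 nM substrate, following a 15 min room-temperature preincubation of 10 nM enzyme with compounds.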
TDP1 block: inhibitors of human tyrosyl-DNA phosphodiesterase TDP1. Q9NUW8. recombinant TDP1, AlphaScreen DNA substrate cleavage. AID 485290. Potency, µM (doses to about 130 µM), without a hit: at the top dose activity change, negative = inhibition, actives largely listed as inhibitors. actives 0.28% (n = 350,000); note: potency is the fitted concentration of half-maximal effect; % is set by controls: 0 for no effect and ±100 for the full control effect; nearly all actives have a fitted effect of over 40% in size
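Steps: enzyme plus compound, 15 min RT; add biotin/phosphotyrosine-FITC oligonucleotide (15 nM final), react 5 min; add donor/acceptor beads (10 ug/ml final), 10 min; read AlphaScreen. Tdp1 at 1 nM final.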
PGK validate: blocks T. brucei phosphoglycerate kinase. shares compounds with Pol kappa inh-1. TbPGK coupled GAPDH assay, Kinase-Glo luminescence. Potency, µM (top dose mostly 57.5 µM), for inactives: top-dose activity change, negative = inhibition, actives largely listed as inhibitors. actives 79% (n = 500); note: potency is the fitted concentration of half-maximal effect; % is set by controls: 0 for no effect and ±100 for the full control effect; nearly all actives have a fitted effect of over 65% in size
Pol iota confirm: Inhibitors of human DNA polymerase iota, confirmation | shares compounds with Pol kappa inh-1 | Pol iota primer extension, TAMRA/BHQ fluorescence | Potency, µM, hits mostly inhibitors | actives 77% (n = 1,500) | AID 720496; note: potency is the fitted concentration of half-maximal effect
GALK inh confirm: confirmation of human galactokinase (GALK) inhibitors; shares compounds with Pol eta inh-1; purified GALK, Kinase-Glo ATP depletion luminescence; Potency, µM (top dose mostly 115 µM), for inactives: at the top dose activity, negative = inhibition, most hits filed as inhibitors; actives 70% (n = 150)
Redox cycling: generates H2O2 by redox cycling, flagging GALK artifacts. shares compounds with Pol eta inh-1. actives 40% (n = 150). Phenol red-HRP H2O2 redox cycling, absorbance 600 nm. Potency, µM (series often up to 115 µM), inactives show at the highest dose activity change, negative = H2O2 signal, actives largely listed as inhibitors
HEK293 tox: HEK-293 cytotoxicity, GALK inhibitor secondary. HEK-293 viability, ATP luminescence (CellTiter-Glo), 24/48 h. shares compounds with Pol eta inh-1. AID 2547. actives 10% (n = 170). Potency, µM (titrated, usually from 46.1 µM), for the others: at the top dose activity change, negative = cytotoxicity, usual class: inhibitors; note: potency is the fitted concentration of half-maximal effect; % is set by controls: 0 for no effect and ±100 for the full control effect
Pol kappa inh-2: confirmation of human DNA polymerase kappa inhibitors. shares compounds with Pol eta inh-1. purified Pol-kappa, fluorescent strand-displacement substrate. Potency, µM, actives largely listed as inhibitors. actives 76% (n = 920). AID 720501; note: potency is the fitted concentration of half-maximal effect
Pol eta inh-2: Pol eta (human) inhibition, cherry-pick confirmation; actives 64% (n = 2,600); Pol eta primer extension, TAMRA/BHQ fluorescence, 10 min; Potency, µM, most hits filed as inhibitors; AID 720502; shares compounds with Pol eta inh-1; note: potency is the fitted concentration of half-maximal effect
Active calls of the source: *; [ ] = dose if it differs, or a comment. Calls come from the whole dose curve; as a rule, active = well fitted curve in the direction sought with a large enough effect; inconclusive = small, poorly fitted or top-dose-only effect, or another doubt; inactive = no such curve, though single readings can be large; an effect the other way counts as inactive or inconclusive.

Results for O=C(NNC(=O)c1ccccc1Br)c1ccc2nc[nH]c2c1 ?
Pol kappa inh-1: inconclusive; Pol iota inh: inconclusive; FEN1 inhibitor: -25%; Pol eta inh-1: 22µM*; POLB inh: 22µM*; TDP1 block: 11µM*; Pol iota confirm: inconclusive; Pol eta inh-2: 54*

What do the screens show for `CCC(COC)Oc1cc(NCc2ccccc2)c2ncn(C(C)C)c2c1` (stereo not given)?
Pol kappa inh-1: 5%; Pol iota inh: 3.2µM*; FEN1 inhibitor: inconclusive; Pol eta inh-1: 79µM*; TDP1 block: 9%; Pol iota confirm: 47*; Pol eta inh-2: 76*

Results for CCCCC(=O)O[C@]1(C(=O)CO)CCC2C3CCC4=CC(=O)CCC4(C)C3C(O)CC21C (stereo not given in full) ?
Pol kappa inh-1: 0%[19.4 µM]

How did O=C(Nc1c(Cl)cc([N+](=O)[O-])cc1Cl)c1cc(Cl)ccc1O do in these assays?
Pol kappa inh-1: 0%; Pol iota inh: 17%; FEN1 inhibitor: 16%; TDP1 block: 4%

Results for COc1ccc(-c2csc(NC(=O)c3ccccc3NS(=O)(=O)c3ccc(F)c(F)c3)n2)cc1 ?
Pol kappa inh-1: inconclusive; Pol iota inh: inconclusive; FEN1 inhibitor: inconclusive; Pol eta inh-1: inconclusive; POLB inh: inconclusive; TDP1 block: 8%; Pol iota confirm: inconclusive; GALK inh confirm: 38µM*; Redox cycling: 5%; HEK293 tox: 4µM*; Pol kappa inh-2: inconclusive; Pol eta inh-2: inconclusive

What do the screens show for `CN(C)S(=O)(=O)c1cc(NC(=O)COC(=O)/C=C/c2ccco2)ccc1Cl`?
Pol kappa inh-1: 32µM*; Pol iota inh: inconclusive; FEN1 inhibitor: inconclusive; Pol eta inh-1: 25µM*; POLB inh: inconclusive; TDP1 block: -1%; PGK validate: -26%; Pol eta inh-2: 67*

Results for CC(C)Nc1cccc(S(=O)(=O)N2CCCN(S(=O)(=O)c3ccc4c(c3)OCCO4)CC2)c1 ?
TDP1 block: 1%

What do the screens show for `Nc1ccc(S(=O)(=O)Nc2nccs2)cc1N=Nc1ccccc1[N+](=O)[O-]`?
Pol kappa inh-1: 28µM*; Pol iota inh: 7.1µM*; FEN1 inhibitor: 50µM*; Pol eta inh-1: 3.2µM*; Pol iota confirm: 75*; Pol kappa inh-2: inconclusive; Pol eta inh-2: 19*

How did CC(=O)NC12CC3CC(C1)CC(C(=O)OCC(=O)Nc1ncc(Cl)c(C)c1Cl)(C3)C2 do in these assays?
Pol kappa inh-1: -35%; Pol iota inh: inconclusive; FEN1 inhibitor: -11%; Pol eta inh-1: inconclusive; POLB inh: inconclusive; TDP1 block: 0%; Pol eta inh-2: inconclusive

Results for CCN(CC)CCOC(=O)c1ccc(NC(=O)c2nn(-c3ccc(C)cc3)c(=O)c3c2c2ccccc2n3C)cc1 ?
Pol kappa inh-1: -7%; Pol iota inh: inconclusive; FEN1 inhibitor: 4%; Pol eta inh-1: 79µM*; POLB inh: 7.9µM*; TDP1 block: -2%; Pol iota confirm: inconclusive; Pol kappa inh-2: inconclusive; Pol eta inh-2: inconclusive

How did Cc1nnc(SCC2=C(C(=O)O)N3C(=O)C(NC(=O)Cn4nc(C(F)F)cc4C)C3SC2)s1 (stereo not given) do in these assays?
Pol kappa inh-1: inconclusive; Pol iota inh: 16µM*; FEN1 inhibitor: -3%; Pol eta inh-1: 8.9µM*; POLB inh: inconclusive; PGK validate: inconclusive; Pol eta inh-2: 27*

What do the screens show for `O=C(CSc1ccc2nnc(-c3ccccc3)n2n1)NCc1ccco1`?
Pol kappa inh-1: -36%; Pol iota inh: -2%; FEN1 inhibitor: -4%; Pol eta inh-1: -5%; POLB inh: -18%; TDP1 block: inconclusive

Results for O=S(=O)(c1ccc2c(c1)OCCO2)N1CCN(S(=O)(=O)c2ccc3nc(Cl)c(Cl)nc3c2)CC1 ?
TDP1 block: -14%

What do the screens show for `Cc1cccc(NC(=O)CNC(=O)c2cccc(-n3cccc3)c2)c1C`?
Pol kappa inh-1: 32µM*; Pol iota inh: 7.9µM*; FEN1 inhibitor: inconclusive; Pol eta inh-1: 3.2µM*; Pol iota confirm: 9.5*; Pol eta inh-2: 9.5*

How did CC(C)(C)n1ncc2c(=O)n(Cc3ccc(F)cc3F)cnc21 do in these assays?
Pol kappa inh-1: -1%; Pol iota inh: -20%; FEN1 inhibitor: -19%

How did N#C/C(=C\c1ccc(-c2cc(Cl)ccc2Cl)o1)C(=O)Nc1ccccc1C(=O)O do in these assays?
Pol kappa inh-1: inconclusive; Pol iota inh: inconclusive; FEN1 inhibitor: inconclusive; Pol eta inh-1: 40µM*; POLB inh: inconclusive; TDP1 block: -6%[12.3 µM]; Pol iota confirm: 75*; Pol kappa inh-2: 11*; Pol eta inh-2: inconclusive
